Test results as given in PubChem BioAssay (NCATS).
Values joined by “and” are separate entries in the source; they are usually repeats but may differ in a detail not shown here. Equal values may be shown once. Inconclusive results are not listed. Active and inactive are the calls of the source. Unless noted, the call rests on the fitted dose curve; in most records, active means well fitted curve in the direction sought with a large enough effect; inconclusive means small, poorly fitted or top-dose-only effect, or another doubt; inactive means no such curve, though single readings can be large; an effect the other way counts as inactive or inconclusive.

Tested on: not listed separately
Assay: Nrf2 qHTS screen for inhibitors: Validation (AID 493153; active means well fitted inhibition curve with a large enough effect in the main read-out, with a control signal flat, not every such curve was filed as active)
Conditions: A549 ARE-Fluc reporter, 18-24 h; viability change: measured here: cytotoxicity max response; luciferase luminescence, at 46.1 µM (top of the series)
Method in brief: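 Dose-response validation uses reporter A549 cells with firefly luciferase under an antioxidant response element. Compounds stay on cells 18-24 h at 37°C, and luminescence indicates Nrf2-driven transcription.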

| SMILES | outcome | viability change |
| --- | --- | --- |
| CCC1(c2ccc(N)cc2)CCC(=O)NC1=O (stereo unspecified) | inactive | 1.18% |
| CN=C(NC#N)NCCSCc1nc[nH]c1C | inactive | 0.983% |
| CC(NC(C)(C)C)C(=O)c1cccc(Cl)c1 (stereo unspecified) | inactive | 5.02% |
| O=P1(N(CCCl)CCCl)NCCCO1 (stereo unspecified) | inactive | -1.15% |
| O=c1[nH]oc2c1CCNC2 | inactive | -2.38% |
| Cc1ncsc1CCCl | inactive | 6.84% |
| COc1ccc2c(c1OC)C(=O)O[C@H]2[C@@H]1c2cc3c(cc2CCN1C)OCO3 | inactive | 5.02% |
| NCCc1ccc(O)cc1 | inactive | -8.88% |
| C=C(C)[C@H]1CN[C@H](C(=O)O)[C@H]1CC(=O)O | inactive | 1.68% |
| CC(C)c1cccc(C(C)C)c1O | inactive | 0.059% |
| CN1C(=O)CCS(=O)(=O)C1c1ccc(Cl)cc1 (stereo unspecified) | inactive | -1.88% |
| CC(C)(C)NCC(O)c1ccccc1Cl (stereo unspecified) | inactive | 0.543% |
| CC(C)N(CCC(C(N)=O)(c1ccccc1)c1ccccn1)C(C)C (stereo unspecified) | inactive | 0% and 10.1% |
| CCCCC/C=C\C/C=C\C/C=C\C/C=C\CCCC(=O)NCC(=O)O | inactive | 2.11% |

Tested on: not listed separately
Assay: qHTS for Inhibitors of Cell Surface uPA Generation: Validation Assay (AID 493164);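 further: RAW 264.7 macrophage cells exposed to compound for 18 h; 0% is about no effect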
Conditions: mouse cells, plasminogen activation; series mostly up to 38.3 µM
Method in brief: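 RAW 264.7, 4000 cells/well, o/n plating; cpd 7-pt 1:5 dilution 2.45 nM–38.3 uM final; 18 h, 37 C/5% CO2; ATP-Lite, 5 s luminescence exposure.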

| SMILES | outcome |
| --- | --- |
| CCC1(c2ccc(N)cc2)CCC(=O)NC1=O (stereo unspecified) | inactive |
| CC(NC(C)(C)C)C(=O)c1cccc(Cl)c1 (stereo unspecified) | inactive |
| O=P1(N(CCCl)CCCl)NCCCO1 (stereo unspecified) | inactive |
| O=c1[nH]oc2c1CCNC2 | inactive |
| Cc1ncsc1CCCl | inactive |
| O=C(CCCN1CCC2(CC1)C(=O)NCN2c1ccccc1)c1ccc(F)cc1 | inactive |
| COc1ccc2c(c1OC)C(=O)O[C@H]2[C@@H]1c2cc3c(cc2CCN1C)OCO3 | inactive |
| NCCc1ccc(O)cc1 | inactive |
| O=C(O)CCCc1ccc(N(CCCl)CCCl)cc1 | inactive |
| C=C(C)[C@H]1CN[C@H](C(=O)O)[C@H]1CC(=O)O | inactive |
| CC(C)c1cccc(C(C)C)c1O | inactive |
| CN1C(=O)CCS(=O)(=O)C1c1ccc(Cl)cc1 (stereo unspecified) | inactive |
| CC(C)(C)NCC(O)c1ccccc1Cl (stereo unspecified) | inactive |
| CC(C)N(CCC(C(N)=O)(c1ccccc1)c1ccccn1)C(C)C (stereo unspecified) | inactive |
| CCCCC/C=C\C/C=C\C/C=C\C/C=C\CCCC(=O)NCC(=O)O | inactive |

Biological target: Galactokinase (Homo sapiens) (UniProt P51570)
Sequence (P51570 whole entry, looked up): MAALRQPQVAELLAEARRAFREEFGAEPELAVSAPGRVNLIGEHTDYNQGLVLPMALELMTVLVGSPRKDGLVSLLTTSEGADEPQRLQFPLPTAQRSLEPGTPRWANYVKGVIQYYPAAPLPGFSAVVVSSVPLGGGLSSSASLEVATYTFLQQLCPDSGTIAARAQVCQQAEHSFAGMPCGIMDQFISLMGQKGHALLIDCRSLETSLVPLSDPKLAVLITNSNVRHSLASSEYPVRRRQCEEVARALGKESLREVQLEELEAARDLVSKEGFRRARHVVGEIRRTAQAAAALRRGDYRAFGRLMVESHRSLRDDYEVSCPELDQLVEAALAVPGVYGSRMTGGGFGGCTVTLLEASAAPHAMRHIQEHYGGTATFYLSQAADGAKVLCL
Assay: qHTS Validation Assay for Inhibitors of Human Galactokinase (GALK) (AID 493189); further: 0% is about no effect
Conditions: purified human GALK enzyme activity, qHTS 7-point titration; series mostly up to 57.5 µM
Method in brief: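 Compounds were pin-transferred into ATP buffer, then GALK-galactose mix was added (final 5 nM enzyme, 100 uM galactose, 35 uM ATP). After 1 h at room temperature, remaining ATP was measured luminescently.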

| SMILES | outcome |
| --- | --- |
| CCC1(c2ccc(N)cc2)CCC(=O)NC1=O (stereo unspecified) | inactive |
| CC(NC(C)(C)C)C(=O)c1cccc(Cl)c1 (stereo unspecified) | inactive |
| O=P1(N(CCCl)CCCl)NCCCO1 (stereo unspecified) | inactive |
| C[C@]12CCC(=O)C=C1CC[C@@H]1[C@@H]2CC[C@]2(C)C(=O)CC[C@@H]12 | inactive |
| O=C(CCCN1CCC2(CC1)C(=O)NCN2c1ccccc1)c1ccc(F)cc1 | inactive |
| NCCc1ccc(O)cc1 | inactive |
| O=C(O)CCCc1ccc(N(CCCl)CCCl)cc1 | inactive |
| C=C(C)[C@H]1CN[C@H](C(=O)O)[C@H]1CC(=O)O | inactive |
| CC(C)c1cccc(C(C)C)c1O | inactive |
| CN1C(=O)CCS(=O)(=O)C1c1ccc(Cl)cc1 (stereo unspecified) | inactive |
| CC(C)(C)NCC(O)c1ccccc1Cl (stereo unspecified) | inactive |
| CC(C)N(CCC(C(N)=O)(c1ccccc1)c1ccccn1)C(C)C (stereo unspecified) | inactive |
| CCCCC/C=C\C/C=C\C/C=C\C/C=C\CCCC(=O)NCC(=O)O | inactive |
